# Test results reported in PubChem BioAssay (NCATS).
# Inconclusive results are not listed. A call without a number means that no potency is given here. Activity calls are given as the source filed them. Unless noted, calls come from the whole dose curve; as a rule, active = well fitted curve in the direction sought with a large enough effect in the repeat runs; inconclusive = weak or mixed curves; inactive = no such curve, though single readings can be large; an effect the other way counts as inactive or inconclusive.
# What was measured:
# [1] = molecular target: Cytochrome P450 2D6 (Homo sapiens) (UniProt P10635); assay: Cytochrome P450 family 2 subfamily D member 6 (CYP2D6) small molecule antagonists: luciferase biochemical (cell-free) qHTS assay (AID 1645840); note: nearly all actives have a fitted effect of over 55% in size
# How it was run: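 P450-Glo CYP2D6 system: proluciferin substrate converted by enzyme to luciferin, read by luminescence proportional to activity. Enzyme-substrate mix with compound 10 min at room temperature, then NADPH regeneration 1 h before detection reagent.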
# [2] = Primary qHTS for inhibitors of nuclear receptor binding SET domain protein 2 (NSD2) in an isogenic RCH-ACV NSD2 p.E1099K mutant (9B) (AID 1645876; active = well fitted curve in the direction sought with a large enough effect; an effect the other way counts as inactive or inconclusive; note: nearly all actives have a fitted effect of over 70% in size)
# [3] = Primary qHTS for inhibitors of nuclear receptor binding SET domain protein 2 (NSD2) in an RCH-ACV wild type WT cells (2C) (AID 1645877; active = well fitted curve in the direction sought with a large enough effect; an effect the other way counts as inactive or inconclusive; note: nearly all actives have a fitted effect of over 70% in size)
# [4] = molecular target: Cytochrome P450 2C9 (Homo sapiens) (UniProt P11712); assay: Cytochrome P450 family 2 subfamily C member 9 (CYP2C9) small molecule antagonists: luciferase biochemical (cell-free) qHTS assay (AID 1645842); note: nearly all actives have a fitted effect of over 55% in size
# How it was run: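 P450-Glo CYP2C9 system: proluciferin substrate with enzyme in mix containing 0.4% BSA, 10 min at room temperature, then NADPH regeneration solution added and incubated 1 h at 37C. Detection reagent stopped reaction; luminescence read after 20 min as RLU.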
# Potency is the fitted concentration of half-maximal effect.
# Chain of Cytochrome P450 2C9 (Homo sapiens) (P11712 whole entry, looked up): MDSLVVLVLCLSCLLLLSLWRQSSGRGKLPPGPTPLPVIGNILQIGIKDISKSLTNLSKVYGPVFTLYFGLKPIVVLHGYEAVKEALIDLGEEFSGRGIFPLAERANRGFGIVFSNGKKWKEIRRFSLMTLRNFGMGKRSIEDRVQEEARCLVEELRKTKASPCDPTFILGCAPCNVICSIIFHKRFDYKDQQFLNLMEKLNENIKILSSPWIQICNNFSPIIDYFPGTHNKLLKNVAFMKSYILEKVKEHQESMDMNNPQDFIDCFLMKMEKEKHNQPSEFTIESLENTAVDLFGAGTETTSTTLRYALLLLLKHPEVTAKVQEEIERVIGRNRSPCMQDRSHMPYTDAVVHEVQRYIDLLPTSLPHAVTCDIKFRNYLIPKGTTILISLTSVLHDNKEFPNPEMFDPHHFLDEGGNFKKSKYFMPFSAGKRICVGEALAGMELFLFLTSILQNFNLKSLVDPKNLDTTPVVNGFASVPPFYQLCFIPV
# Chain of Cytochrome P450 2D6 (Homo sapiens) (P10635 whole entry, looked up): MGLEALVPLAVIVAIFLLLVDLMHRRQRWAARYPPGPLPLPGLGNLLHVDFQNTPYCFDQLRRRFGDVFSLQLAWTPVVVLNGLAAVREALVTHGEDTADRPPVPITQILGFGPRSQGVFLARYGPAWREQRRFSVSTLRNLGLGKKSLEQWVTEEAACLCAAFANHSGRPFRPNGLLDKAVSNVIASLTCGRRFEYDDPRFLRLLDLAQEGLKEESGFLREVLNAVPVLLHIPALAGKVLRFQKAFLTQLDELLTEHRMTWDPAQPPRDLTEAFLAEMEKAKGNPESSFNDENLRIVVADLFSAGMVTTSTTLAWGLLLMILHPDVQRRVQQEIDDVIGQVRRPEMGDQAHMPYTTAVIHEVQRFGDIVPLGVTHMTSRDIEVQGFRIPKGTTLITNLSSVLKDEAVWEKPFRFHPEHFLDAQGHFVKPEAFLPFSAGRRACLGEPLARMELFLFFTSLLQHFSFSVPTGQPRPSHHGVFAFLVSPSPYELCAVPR
SMILES,Potency [1],Potency [2],Potency [3],Potency [4]
CC(C)C[C@@H](C(=O)N[C@@H](Cc1ccc(OCc2ccccc2)cc1)C(=O)NC(C)(C)C)N(C)Cc1ccc(C(C)(C)C)cc1,inactive,inactive,inactive,
CNc1ccc([N+](=O)[O-])c(Nc2ccc3[nH]ncc3c2)n1,,7.28 µM (active),7.28 µM (active),756 nM (active)
CN1CC(O)c2cc(N=NC(N)=O)c(O)cc21 (stereo unspecified),,,,inactive
Cc1cc(-c2cnc(N)c3c(-c4ccc5scnc5c4)csc23)n(C)n1,,4.59 µM (active),5.78 µM (active),10700 nM (active)
CCOC(=O)[C@H](CCc1ccccc1)N[C@H]1CCCN2CCC[C@@H](C(=O)O)N2C1=O,inactive,,,inactive
C=CS(=O)(=O)O,inactive,,,inactive
C=C1CCN([C@H](C)[C@](O)(Cn2cncn2)c2ccc(F)cc2F)CC1,23.9 µM (active),,,477 nM (active)
